# Laboratory results reported in ChEMBL document CHEMBL3988442, “University of Dundee, Small-Polar-MMV Screening Library” (2021).
# For some assays here: Results with a measured potency or affinity are listed apart.
# What was measured:
# Parameters in all cases: scale not given: direction of the effect not stated beside the values
# [1] = target: Protein translocase subunit SecA (Escherichia coli (strain K12)) (UniProt P10408); assay: Assay to Identify E. coli SecA ATPase Inhibitors; format: functional; conditions: 30 µM
# [2] = target: T1, Ubiquitin-activating enzyme e1, putative (Leishmania donovani (strain BPK282A1)) (UniProt E9BSI1); assay: Leishmania donovani Ubiquitin Activating Enzyme (LdE1); format: functional; conditions: 30 µM
# T1 sequence (whole entry): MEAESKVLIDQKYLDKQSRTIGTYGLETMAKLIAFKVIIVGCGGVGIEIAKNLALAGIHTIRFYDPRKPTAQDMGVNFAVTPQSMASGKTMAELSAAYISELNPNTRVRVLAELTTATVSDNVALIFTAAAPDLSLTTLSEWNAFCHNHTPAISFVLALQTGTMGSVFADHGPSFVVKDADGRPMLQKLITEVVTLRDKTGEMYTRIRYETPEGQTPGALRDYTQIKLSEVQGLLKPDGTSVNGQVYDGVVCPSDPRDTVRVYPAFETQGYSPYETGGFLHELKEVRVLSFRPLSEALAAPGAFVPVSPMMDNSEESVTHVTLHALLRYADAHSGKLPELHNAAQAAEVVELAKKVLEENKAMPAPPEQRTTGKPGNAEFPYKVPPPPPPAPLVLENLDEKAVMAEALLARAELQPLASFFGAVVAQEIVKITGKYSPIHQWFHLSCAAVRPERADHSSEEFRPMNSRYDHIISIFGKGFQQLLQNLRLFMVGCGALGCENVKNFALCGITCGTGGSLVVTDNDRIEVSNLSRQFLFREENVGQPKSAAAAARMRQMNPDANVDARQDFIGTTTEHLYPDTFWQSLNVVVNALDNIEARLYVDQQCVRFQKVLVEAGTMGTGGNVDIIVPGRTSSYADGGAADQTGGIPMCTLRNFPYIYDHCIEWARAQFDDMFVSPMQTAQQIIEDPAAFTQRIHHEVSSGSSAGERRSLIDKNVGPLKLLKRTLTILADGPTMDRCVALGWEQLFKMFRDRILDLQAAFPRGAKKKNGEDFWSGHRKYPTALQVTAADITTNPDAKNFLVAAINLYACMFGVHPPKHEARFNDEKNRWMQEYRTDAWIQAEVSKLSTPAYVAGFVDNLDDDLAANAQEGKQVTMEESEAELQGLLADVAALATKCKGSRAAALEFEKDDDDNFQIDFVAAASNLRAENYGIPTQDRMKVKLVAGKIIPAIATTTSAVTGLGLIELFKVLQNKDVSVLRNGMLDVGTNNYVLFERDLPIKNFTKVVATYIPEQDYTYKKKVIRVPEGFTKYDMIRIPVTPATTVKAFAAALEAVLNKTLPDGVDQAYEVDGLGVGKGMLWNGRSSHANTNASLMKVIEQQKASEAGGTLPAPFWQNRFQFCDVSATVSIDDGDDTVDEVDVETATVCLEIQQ
# [3] = target: T2, Aspartate--tRNA(Asp/Asn) ligase (Mycobacterium tuberculosis (strain ATCC 25618 / H37Rv)) (UniProt P9WFW3); assay: Assay for Asp RNA synthetase-1 from Mycobacterium tuberculosis; format: functional; conditions: 30 µM; also: in the data most compounds retested in dose-response had high values
# T2 sequence (whole entry): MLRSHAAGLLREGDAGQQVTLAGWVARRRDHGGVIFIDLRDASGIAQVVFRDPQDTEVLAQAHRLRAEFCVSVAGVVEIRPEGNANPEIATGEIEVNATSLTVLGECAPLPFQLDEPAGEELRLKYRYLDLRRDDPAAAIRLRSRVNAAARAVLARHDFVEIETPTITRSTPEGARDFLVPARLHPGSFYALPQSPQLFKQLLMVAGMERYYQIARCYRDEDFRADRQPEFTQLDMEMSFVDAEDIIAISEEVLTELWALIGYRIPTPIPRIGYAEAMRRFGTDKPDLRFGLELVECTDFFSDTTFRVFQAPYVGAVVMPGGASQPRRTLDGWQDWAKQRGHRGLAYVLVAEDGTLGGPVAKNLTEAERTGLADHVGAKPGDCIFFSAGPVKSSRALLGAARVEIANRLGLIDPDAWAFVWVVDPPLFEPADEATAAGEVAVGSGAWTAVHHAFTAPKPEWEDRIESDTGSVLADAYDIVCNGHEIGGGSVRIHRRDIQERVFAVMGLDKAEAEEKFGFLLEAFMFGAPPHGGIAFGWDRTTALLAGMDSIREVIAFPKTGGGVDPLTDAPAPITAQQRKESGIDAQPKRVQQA
# [4] = target: Sialic acid-binding Ig-like lectin 9 (Homo sapiens) (UniProt Q9Y336); assay: Hs-Siglec9 ALPHAscreen SOP 20170721; conditions: 10 µM
# Trypanosoma cruzi = assay: Trypanosoma cruzi phosphomannomutase and mannose-1-phosphate guanylyltransferase assay; format: functional; conditions: 10 µM
# [5] = target: T3, Arginase-2, mitochondrial (Homo sapiens) (UniProt P78540); assay: in vitro enzyme assay to detect the production of urea directly proportional to the activity of Arginase II; format: functional; conditions: 33.3 µM; also: in the data most compounds retested in dose-response had high values
# T3 sequence (whole entry): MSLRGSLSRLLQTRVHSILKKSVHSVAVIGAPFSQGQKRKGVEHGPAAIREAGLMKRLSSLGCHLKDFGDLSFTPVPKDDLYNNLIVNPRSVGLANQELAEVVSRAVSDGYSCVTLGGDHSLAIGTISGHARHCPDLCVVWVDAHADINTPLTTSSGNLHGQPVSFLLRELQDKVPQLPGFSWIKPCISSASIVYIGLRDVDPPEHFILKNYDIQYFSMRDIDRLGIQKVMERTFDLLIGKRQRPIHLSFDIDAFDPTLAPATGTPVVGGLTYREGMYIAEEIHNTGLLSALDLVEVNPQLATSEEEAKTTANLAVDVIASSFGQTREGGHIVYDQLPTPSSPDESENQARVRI
# [6] = target: T4, Proteasome subunit beta (Trypanosoma cruzi) (UniProt O96673); assay: Trypanosoma cruzi proteasome chymotrypsin-like activity (TcProtChymo) assay.; also: in the data most compounds retested in dose-response had high values; format: functional; conditions: 9.37 µM
# T4 sequence (whole entry): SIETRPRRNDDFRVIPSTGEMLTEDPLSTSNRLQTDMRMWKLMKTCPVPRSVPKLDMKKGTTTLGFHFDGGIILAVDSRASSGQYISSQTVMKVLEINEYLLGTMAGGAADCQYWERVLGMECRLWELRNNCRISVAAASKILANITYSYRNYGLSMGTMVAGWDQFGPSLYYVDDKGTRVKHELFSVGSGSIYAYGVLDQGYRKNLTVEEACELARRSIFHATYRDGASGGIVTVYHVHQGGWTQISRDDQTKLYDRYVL
# Homo sapiens = organism: Homo sapiens; assay: To identify inhibition of the IFN signalling (Jak-Stat) pathway via expression of an eGFP reporter gene under the control of an IFN-stimulated response element (ISRE) containing MxA promoter.; format: functional; conditions: 30 µM
# [7] = target: Shiga toxin 2 (Escherichia coli O157:H7) (UniProt P09385+P09386); assay: E. coli 0.157:H7 Shiga Toxin SOP - stx2 screening assay; format: functional; conditions: 30 µM
# [8] = target: T5, Tyrosyl-tRNA synthetase, putative (Trypanosoma cruzi (strain CL Brener)) (UniProt Q4DSP6); assay: Trypanosoma cruzi tyrosyl tRNA synthetase (TcYRS) _High Tyrosine SOP; format: functional; conditions: 30 µM; also: in the data most compounds retested in dose-response had high values
# T5 sequence (whole entry): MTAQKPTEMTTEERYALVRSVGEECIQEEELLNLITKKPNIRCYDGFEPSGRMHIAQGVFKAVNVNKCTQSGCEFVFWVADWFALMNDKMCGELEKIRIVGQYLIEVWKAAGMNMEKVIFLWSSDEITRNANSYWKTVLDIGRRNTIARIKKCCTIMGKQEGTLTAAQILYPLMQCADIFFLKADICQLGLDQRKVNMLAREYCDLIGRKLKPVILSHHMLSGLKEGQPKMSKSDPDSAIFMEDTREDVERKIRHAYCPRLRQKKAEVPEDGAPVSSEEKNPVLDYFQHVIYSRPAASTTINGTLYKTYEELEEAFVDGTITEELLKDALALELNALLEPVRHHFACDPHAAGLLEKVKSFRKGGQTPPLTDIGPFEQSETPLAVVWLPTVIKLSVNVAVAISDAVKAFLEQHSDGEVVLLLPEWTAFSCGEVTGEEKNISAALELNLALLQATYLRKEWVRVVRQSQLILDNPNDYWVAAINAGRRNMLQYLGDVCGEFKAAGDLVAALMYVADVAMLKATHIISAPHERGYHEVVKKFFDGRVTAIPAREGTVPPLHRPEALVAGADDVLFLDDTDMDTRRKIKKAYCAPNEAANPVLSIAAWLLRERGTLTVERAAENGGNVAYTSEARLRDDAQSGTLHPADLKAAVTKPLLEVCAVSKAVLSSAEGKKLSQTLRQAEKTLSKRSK
# [9] = target: T5, Tyrosyl-tRNA synthetase, putative (Trypanosoma cruzi (strain CL Brener)); assay: Trypanosoma cruzi tyrosyl tRNA synthetase (TcYRS) SOP; format: functional; conditions: 30 µM
# [10] = target: Chromo domain-containing protein 1 (Saccharomyces cerevisiae (strain ATCC 204508 / S288c) (Baker's yeast)) (UniProt P32657); assay: ScCHD-1 Enzyme Inhibition Assay; format: functional; conditions: 30 µM; also: in the data most compounds retested in dose-response had high values
# Sequence of Chromo domain-containing protein 1 (Saccharomyces cerevisiae (strain ATCC 204508 / S288c) (Baker's yeast)) (P32657 whole entry, the tested form may be a part): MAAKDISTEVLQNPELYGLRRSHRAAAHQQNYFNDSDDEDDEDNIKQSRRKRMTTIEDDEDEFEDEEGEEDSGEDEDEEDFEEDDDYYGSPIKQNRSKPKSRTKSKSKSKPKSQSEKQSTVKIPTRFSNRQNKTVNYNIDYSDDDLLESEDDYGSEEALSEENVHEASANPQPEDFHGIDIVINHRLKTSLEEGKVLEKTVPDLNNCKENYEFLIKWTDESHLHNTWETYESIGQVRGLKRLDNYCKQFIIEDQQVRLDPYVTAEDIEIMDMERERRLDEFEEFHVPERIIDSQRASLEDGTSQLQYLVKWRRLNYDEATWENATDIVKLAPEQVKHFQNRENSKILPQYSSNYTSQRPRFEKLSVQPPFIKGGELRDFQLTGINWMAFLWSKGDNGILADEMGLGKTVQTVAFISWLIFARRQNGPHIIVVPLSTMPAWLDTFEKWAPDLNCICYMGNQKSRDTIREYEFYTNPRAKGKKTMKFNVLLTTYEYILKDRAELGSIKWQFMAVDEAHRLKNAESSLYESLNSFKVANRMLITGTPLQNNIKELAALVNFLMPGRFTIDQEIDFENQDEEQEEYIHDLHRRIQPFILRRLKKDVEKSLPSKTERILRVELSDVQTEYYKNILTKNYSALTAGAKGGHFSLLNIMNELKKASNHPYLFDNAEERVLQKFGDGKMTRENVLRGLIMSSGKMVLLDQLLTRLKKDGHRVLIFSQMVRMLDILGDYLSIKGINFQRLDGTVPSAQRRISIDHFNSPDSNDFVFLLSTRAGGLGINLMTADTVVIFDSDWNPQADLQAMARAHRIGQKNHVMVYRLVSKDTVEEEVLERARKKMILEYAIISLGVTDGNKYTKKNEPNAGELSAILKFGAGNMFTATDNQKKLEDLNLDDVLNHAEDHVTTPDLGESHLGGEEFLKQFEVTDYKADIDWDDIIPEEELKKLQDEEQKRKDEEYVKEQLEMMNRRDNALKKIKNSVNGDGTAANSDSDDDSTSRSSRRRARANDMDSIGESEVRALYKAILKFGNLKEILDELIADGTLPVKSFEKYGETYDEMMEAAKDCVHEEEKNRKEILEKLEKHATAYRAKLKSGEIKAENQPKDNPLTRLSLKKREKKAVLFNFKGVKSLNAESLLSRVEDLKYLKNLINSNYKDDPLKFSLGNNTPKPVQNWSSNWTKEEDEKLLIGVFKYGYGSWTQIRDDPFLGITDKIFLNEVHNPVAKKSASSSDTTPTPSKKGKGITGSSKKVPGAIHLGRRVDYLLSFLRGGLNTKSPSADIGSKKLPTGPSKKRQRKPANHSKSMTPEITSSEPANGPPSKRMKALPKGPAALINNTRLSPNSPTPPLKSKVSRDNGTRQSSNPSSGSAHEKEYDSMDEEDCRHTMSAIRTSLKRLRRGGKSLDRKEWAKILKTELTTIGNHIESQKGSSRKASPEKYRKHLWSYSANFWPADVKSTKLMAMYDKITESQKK
# Sequence of Protein translocase subunit SecA (Escherichia coli (strain K12)) (P10408 whole entry): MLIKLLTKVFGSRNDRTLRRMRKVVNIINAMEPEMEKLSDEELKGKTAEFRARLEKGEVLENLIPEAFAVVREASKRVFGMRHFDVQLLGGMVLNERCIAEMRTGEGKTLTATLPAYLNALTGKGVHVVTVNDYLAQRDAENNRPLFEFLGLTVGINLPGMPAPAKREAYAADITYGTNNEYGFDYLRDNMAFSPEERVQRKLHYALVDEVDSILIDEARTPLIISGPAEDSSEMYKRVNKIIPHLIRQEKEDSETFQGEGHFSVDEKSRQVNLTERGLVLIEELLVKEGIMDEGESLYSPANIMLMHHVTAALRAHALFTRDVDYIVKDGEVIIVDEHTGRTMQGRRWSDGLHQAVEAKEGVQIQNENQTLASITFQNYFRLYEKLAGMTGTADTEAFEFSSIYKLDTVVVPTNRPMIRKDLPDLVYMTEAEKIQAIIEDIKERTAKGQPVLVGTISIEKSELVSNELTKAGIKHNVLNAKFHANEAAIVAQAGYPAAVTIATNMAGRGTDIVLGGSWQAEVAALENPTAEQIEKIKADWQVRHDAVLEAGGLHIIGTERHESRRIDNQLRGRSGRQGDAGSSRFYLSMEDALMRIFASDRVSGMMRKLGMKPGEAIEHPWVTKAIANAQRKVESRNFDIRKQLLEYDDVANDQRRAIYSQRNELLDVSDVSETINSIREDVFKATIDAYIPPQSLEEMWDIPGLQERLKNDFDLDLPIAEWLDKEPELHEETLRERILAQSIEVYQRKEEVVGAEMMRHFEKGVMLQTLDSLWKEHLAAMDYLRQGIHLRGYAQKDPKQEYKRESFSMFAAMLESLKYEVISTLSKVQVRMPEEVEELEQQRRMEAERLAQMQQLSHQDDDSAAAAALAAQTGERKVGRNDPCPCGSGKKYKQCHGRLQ
# Sequence of Sialic acid-binding Ig-like lectin 9 (Homo sapiens) (Q9Y336 whole entry): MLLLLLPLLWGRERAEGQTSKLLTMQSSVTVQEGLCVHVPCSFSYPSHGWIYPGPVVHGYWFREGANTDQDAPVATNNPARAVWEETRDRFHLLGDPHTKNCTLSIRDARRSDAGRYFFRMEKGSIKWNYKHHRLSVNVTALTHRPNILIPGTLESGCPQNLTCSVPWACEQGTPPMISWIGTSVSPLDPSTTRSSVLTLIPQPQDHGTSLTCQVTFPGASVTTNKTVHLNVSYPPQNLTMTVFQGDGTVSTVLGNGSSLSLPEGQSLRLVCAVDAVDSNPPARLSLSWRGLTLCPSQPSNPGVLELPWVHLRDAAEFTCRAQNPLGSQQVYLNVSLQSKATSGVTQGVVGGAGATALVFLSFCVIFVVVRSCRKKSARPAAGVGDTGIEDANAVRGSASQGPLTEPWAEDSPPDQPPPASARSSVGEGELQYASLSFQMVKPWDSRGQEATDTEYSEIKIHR
smiles,measurement,setting,value
CCC(O)CN1CCN(C(=O)Cc2cc(Cl)ccc2OC)CC1 (stereo not drawn),Percent Effect,[1],1.11%
same,Percent Effect,[2],13%
same,Percent Effect,[3],-1.9%
same,Percent Effect,[4],12.1%
same,Percent Effect,Trypanosoma cruzi,-1.31%
same,Percent Effect,[5],-3.89%
same,Percent Effect,[6],4.04%
same,Percent Effect,Homo sapiens,13.4%
same,Percent Effect,[7],-9.78%
same,Percent Effect,[8],4.9%
same,Percent Effect,[9],21.2%
same,Percent Effect,[10],-7%
O=C(Nc1cccnc1)[C@@H]1C[C@H]2OCC[C@H]2N(Cc2ccsc2)C1,Percent Effect,[1],-6.23%
same,Percent Effect,[2],9.09%
same,Percent Effect,[3],-1.88%
same,Percent Effect,[4],6.98%
same,Percent Effect,Trypanosoma cruzi,0.487%
same,Percent Effect,[5],-0.81%
same,Percent Effect,[6],13.7%
same,Percent Effect,Homo sapiens,0.767%
same,Percent Effect,[7],-6.35%
same,Percent Effect,[8],4.74%
same,Percent Effect,[9],10.3%
same,Percent Effect,[10],-2.28%
CCC(=O)NCc1cc(Br)c(OC)c(OC)c1,Percent Effect,[3],-1.55%
CN(CCO)Cc1nnc(C2CCN(C(=O)C(C)(C)C)CC2)n1C,Percent Effect,[3],3.14%
CCCC(NC(=O)c1cc(C)n(C2CC2)c1C)c1nnn[nH]1 (stereo not drawn),Percent Effect,[3],-0.908%
CCn1nc(CC(C)C)cc1C(=O)N1CC[C@@H](O)C1,Percent Effect,[3],-5.25%
COc1cc(CNC(=O)NCCCF)cc(Br)c1OC,Percent Effect,[3],-0.885%
O=C(c1cncc(N2CCC(O)(CO)CC2)n1)N1CCCC1,Percent Effect,[3],-3.27%
Cc1nc(C)n(CC2CCCCN2CC(=O)Nc2nncs2)n1 (stereo not drawn),Percent Effect,[3],-3.83%
O=C(O)c1csc(S(=O)(=O)N2CCCc3ccc(F)cc32)c1,Percent Effect,[3],1.9%
O=C(NCCCn1cccn1)N1CCCC1c1ccncc1 (stereo not drawn),Percent Effect,[3],-0.931%
CCC(CO)N(Cc1ccccn1)C(=O)c1ccc2c(c1)CCO2 (stereo not drawn),Percent Effect,[3],-5.37%
CNC(=O)NC(=O)CN1CCC(c2c[nH]c3ccc(OC)cc23)CC1,Percent Effect,[3],-2.54%
O=C(NCC(F)(F)F)NC1CCCc2c1cnn2CCO (stereo not drawn),Percent Effect,[3],-1.62%
CS(=O)(=O)NCC(=O)NC1CCc2nccn2C1 (stereo not drawn),Percent Effect,[3],2.91%
Cc1cc(C)n(-c2cc(N3CCN(C(=O)C(C)(C)C)CC3)nc(C)n2)n1,Percent Effect,[3],0.747%
COc1ncccc1C(=O)N1CCC(CNC(C)=O)CC1,Percent Effect,[3],1.83%
CSCCC1c2nc[nH]c2CCN1Cc1ccnc2ccccc12 (stereo not drawn),Percent Effect,[3],5.78%
CN(CCO)Cc1nnc(C2CCN(C(=O)c3cccnc3)CC2)n1C,Percent Effect,[3],-0.977%
CCC[C@@H]1CN(S(=O)(=O)c2ccc(C)c(F)c2)C[C@H]1N(C)C,Percent Effect,[3],0.149%
COc1ccccc1CN(C)c1nccc(-c2cn(C)nc2C)n1,Percent Effect,[3],-1.34%
COc1cccc(S(=O)(=O)CCN2CCC3(CC2)OCCO3)c1,Percent Effect,[3],-0.724%
CCN(CC1CN(Cc2ncc(C)o2)CCO1)c1cccnn1 (stereo not drawn),Percent Effect,[3],-1.34%
CC(C)CN1CCCn2nc(CNC(=O)c3cccnc3O)cc2C1,Percent Effect,[3],-2.56%
CC(C)n1ccnc1C1CCCN(c2ccnc3ccccc23)C1 (stereo not drawn),Percent Effect,[3],-3.69%
CCNC(=O)c1ccc(N2CCCC(c3nccn3C(C)C)C2)nc1 (stereo not drawn),Percent Effect,[3],-3.8%
CCCC(NC(=O)c1ccc(OC)cc1F)c1nnn[nH]1 (stereo not drawn),Percent Effect,[3],-1.41%
COc1ncccc1NC(=O)N1CCC(CNC(C)=O)CC1,Percent Effect,[3],-1.39%
c1ccc2c(N3CCCCC3Cn3cncn3)ncnc2c1 (stereo not drawn),Percent Effect,[3],0.172%
CCN(CC)c1ccc(-c2nc(-c3cccc(OC)c3OC)no2)cn1,Percent Effect,[3],-4.22%
COc1ccc([C@@H]2CN(C(=O)CCC(F)(F)F)C[C@H]2NC(C)=O)cc1,Percent Effect,[3],-2.84%
